# Several values for one entry are separate records, joined by “and”; a condition that tells them apart may be missing. Identical values can stand only once. Records with an inconclusive call do not appear. Activity calls are given as the source filed them.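 Rule for the calls, unless noted: active = compounds whose cell count with miR-34 switched on is under 0.7 times the count with it off; inactive = the rest.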
# Assays:
# [1] = hESC survival regulators, cell-based (AID 493140; call rule not given here;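 note: cells exposed to compounds for four days before counting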); conditions: human embryonic stem cell survival screen; stronger effect = higher value
# [2] = liver-stage malaria parasite growth inhibition, primary screen, cell-based, HepG2, luciferase luminescence, HepG2 viability (AID 624349; in the data active = parasite load remaining mostly below about 12%, no sharp cut-off; inactive = mostly above about 10%;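 note: 100% = mean of DMSO negative control wells on the same plate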); conditions: P. berghei liver stage in HepG2, luciferase luminescence, concentration not given here; parasite load remaining: stronger effect = lower value; viability: measured here: HepG2 viability without parasites
# [3] = stimulators of nuclear beta-catenin in C2C12, primary screen, imaging, WNT3A-conditioned medium, mouse C2C12, NPC library (AID 1117326; in the data active = nuclear beta-catenin stimulation mostly above about 4.2%, no sharp cut-off; inactive = mostly below about 10%); conditions: stronger effect = higher value
# [4] = stimulators of insulin release from INS-1E, primary screen, cell-based, 5 mM glucose, NPC library (AID 1117329;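 active = compound raises insulin release from rat beta cells at 5 mM glucose, no numeric limit stated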); conditions: rat INS-1E insulin secretion, at 10 µM, stronger effect = higher value
# [5] = growth inhibition of GSK3B-pretreated HCT116 cells – cell-based, CellTiter-Glo, 0.2 to 20 µM (AID 1117336;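 active = compounds lowering colon cancer cell viability after pretreatment blocking the GSK3B kinase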); conditions: HCT116 viability after GSK3B inhibitor, at 20 µM, stronger effect = higher value
# [6] = inhibition of endothelial tube formation, primary screen, imaging, VEGF stimulated, CD31 staining, tube area, NPC library (AID 1117340;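 active = compound that reduces growth-factor-driven endothelial tube area in a mixed cell culture, no cutoff stated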); conditions: VEGF-stimulated ADSC/ECFC co-culture, at 10 µM, stronger effect = higher value
# [7] = glucagon-like peptide 1 release enhancers, primary assay, NCI-H716 cell line, NPC library (AID 1117341;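 active = compound raises GLP1 secretion from the human gut endocrine cells, with no numeric limit stated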); conditions: NCI-H716 cells, at 10 µM, stronger effect = higher value
# [8] = HCT116 colon cancer cell growth inhibition, primary screen, CellTiter-Glo luminescence, NPC library (AID 1117342;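 active = compounds that lower survival of HCT116 colon cancer cells in the luminescence readout, no numeric limit stated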); conditions: at 20 µM (top of the series)
# [9] = CellTiter-Glo luminescent readout of SW480 viability loss, NPC library primary (AID 1117343;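 active = compounds that lower viability of the colon cancer cells in the luminescence readout, with no numeric limit stated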); conditions: CellTiter-Glo luminescence; at 20 µM (top of the series) unless noted
# [10] = decreased DLD-1 cellular survival, CellTiter-Glo luminescent readout, NPC compound collection, primary HTS (AID 1117346;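 active = compounds that lower survival of DLD-1 colon cancer cells in the luminescence readout, no cutoff given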); conditions: DLD-1 viability, CellTiter-Glo luminescence; at 20 µM (top of the series)
# [11] = sensitizers of A549 cells to miR-34 induction, primary screen, imaging, A549 dox-inducible miR-34, nuclei and caspase counts (AID 1347080); conditions: A549 miR-34 inducible, Hoechst nuclei count, 48 h
# [12] = survival rescue of mitochondrial mutant cells in low glucose, primary screen, MELAS cybrids, Rieske KO mouse fibroblasts, CellTiter-Glo (AID 1508586;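 active = mean z-score across replicates of 1.96 or higher in either the MELAS or the Rieske mutant cell line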;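 note: z relative to plate mean and SD of compound and empty wells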)
# [13] = viability rescue of complex I mutant cybrids, primary screen, cell-based, galactose medium, ATP luminescence (AID 1645843;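 active = z-score of at least 1.8 in each of two replicates, scored against plate mean and spread of sample wells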;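 note: positive z means more ATP and so rescue of galactose-driven cybrid death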); conditions: complex I mutant cybrid cells, 72 h, stronger effect = higher value
# [14] = target: ATP-dependent translocase ABCB1 (Homo sapiens) (UniProt P08183); assay: MDR1 (ABCB1) efflux transporter inhibition, cell-based (AID 377; in the data active = fluorescence slope change above about 50%); conditions: MDR1-expressing cells, fluorescent substrate accumulation slope; stronger effect = higher value; concentration not given here
# ATP-dependent translocase ABCB1 (Homo sapiens), sequence (P08183 whole entry, looked up): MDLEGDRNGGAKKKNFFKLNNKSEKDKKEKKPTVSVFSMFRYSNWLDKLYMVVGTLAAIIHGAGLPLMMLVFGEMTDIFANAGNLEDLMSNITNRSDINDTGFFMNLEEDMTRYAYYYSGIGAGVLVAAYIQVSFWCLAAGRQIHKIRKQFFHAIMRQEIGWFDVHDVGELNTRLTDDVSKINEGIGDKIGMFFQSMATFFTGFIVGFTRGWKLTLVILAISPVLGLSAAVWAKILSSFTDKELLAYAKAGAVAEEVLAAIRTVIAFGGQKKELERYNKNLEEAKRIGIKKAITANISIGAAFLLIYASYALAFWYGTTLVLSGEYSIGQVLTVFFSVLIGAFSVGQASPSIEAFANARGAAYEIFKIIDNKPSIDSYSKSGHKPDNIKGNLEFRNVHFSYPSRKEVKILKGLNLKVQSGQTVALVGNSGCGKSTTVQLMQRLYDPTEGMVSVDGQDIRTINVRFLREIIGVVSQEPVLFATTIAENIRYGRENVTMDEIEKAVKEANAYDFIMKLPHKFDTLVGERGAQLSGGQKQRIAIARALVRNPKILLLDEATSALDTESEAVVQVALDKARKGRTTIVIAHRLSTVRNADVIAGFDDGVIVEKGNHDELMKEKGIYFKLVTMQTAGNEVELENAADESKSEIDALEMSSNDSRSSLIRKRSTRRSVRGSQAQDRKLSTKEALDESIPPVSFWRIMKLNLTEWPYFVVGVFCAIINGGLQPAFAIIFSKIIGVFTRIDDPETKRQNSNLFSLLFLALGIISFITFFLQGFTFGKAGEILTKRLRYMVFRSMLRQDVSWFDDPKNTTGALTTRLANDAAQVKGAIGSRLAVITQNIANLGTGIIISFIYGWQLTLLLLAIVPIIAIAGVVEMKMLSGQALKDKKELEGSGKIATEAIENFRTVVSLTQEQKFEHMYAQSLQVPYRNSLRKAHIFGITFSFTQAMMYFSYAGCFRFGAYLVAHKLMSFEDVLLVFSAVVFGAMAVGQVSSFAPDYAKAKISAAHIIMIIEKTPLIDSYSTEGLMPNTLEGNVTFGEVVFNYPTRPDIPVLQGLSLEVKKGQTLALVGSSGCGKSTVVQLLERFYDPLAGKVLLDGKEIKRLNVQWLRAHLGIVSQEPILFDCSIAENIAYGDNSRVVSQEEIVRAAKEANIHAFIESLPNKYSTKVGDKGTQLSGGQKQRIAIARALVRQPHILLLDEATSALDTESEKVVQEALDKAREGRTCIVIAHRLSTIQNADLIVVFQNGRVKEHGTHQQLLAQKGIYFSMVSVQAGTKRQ
# [15] = target: NAD(+) hydrolase SARM1 (Homo sapiens) (UniProt Q6SZW1); assay: SARM1 TIR NADase inhibitors, cell lysate, NAD-Glo luminescence (AID 1508614;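 active = compound whose remaining NAD level is above about 45 nM, limit read from the data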;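 note: higher remaining NAD means stronger inhibition of SARM1 NADase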); conditions: SAM-TIR HEK293T lysate NADase, at 1 µM, stronger effect = higher value
# NAD(+) hydrolase SARM1 (Homo sapiens), sequence (Q6SZW1 whole entry, looked up, the tested form may be a part): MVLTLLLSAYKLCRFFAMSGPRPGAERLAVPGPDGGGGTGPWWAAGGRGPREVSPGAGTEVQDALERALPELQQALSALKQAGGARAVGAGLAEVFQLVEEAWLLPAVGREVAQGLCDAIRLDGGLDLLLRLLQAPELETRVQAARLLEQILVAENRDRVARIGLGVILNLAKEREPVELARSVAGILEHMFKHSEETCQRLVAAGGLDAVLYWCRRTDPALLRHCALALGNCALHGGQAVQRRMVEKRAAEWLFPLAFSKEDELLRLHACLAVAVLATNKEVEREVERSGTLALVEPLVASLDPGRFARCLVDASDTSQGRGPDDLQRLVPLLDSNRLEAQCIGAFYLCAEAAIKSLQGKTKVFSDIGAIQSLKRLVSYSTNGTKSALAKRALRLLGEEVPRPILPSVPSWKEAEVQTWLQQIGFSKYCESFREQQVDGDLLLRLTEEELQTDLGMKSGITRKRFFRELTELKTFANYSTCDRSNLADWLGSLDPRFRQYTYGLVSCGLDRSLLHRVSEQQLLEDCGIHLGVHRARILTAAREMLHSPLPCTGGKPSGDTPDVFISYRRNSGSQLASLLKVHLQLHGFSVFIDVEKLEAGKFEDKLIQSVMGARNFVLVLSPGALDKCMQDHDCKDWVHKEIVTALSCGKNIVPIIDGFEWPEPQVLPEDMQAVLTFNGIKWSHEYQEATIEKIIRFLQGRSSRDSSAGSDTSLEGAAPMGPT
# [16] = target: Mitogen-activated protein kinase 7 (Homo sapiens) (UniProt Q13164); assay: ERK5 transactivation activators in reporter cells, primary screen, cell-based, HTS (AID 1508626;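 active = luciferase signal above three times the same-plate solvent-only control wells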;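 note: luciferase driven by Gal4-ERK5 fusion binding five Gal4 sites before minimal TATA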); conditions: HeLa Gal4-ERK5 transactivation, 18 h, at 5 µM, stronger effect = higher value
# Mitogen-activated protein kinase 7 (Homo sapiens), sequence (Q13164 whole entry, looked up, the tested form may be a part): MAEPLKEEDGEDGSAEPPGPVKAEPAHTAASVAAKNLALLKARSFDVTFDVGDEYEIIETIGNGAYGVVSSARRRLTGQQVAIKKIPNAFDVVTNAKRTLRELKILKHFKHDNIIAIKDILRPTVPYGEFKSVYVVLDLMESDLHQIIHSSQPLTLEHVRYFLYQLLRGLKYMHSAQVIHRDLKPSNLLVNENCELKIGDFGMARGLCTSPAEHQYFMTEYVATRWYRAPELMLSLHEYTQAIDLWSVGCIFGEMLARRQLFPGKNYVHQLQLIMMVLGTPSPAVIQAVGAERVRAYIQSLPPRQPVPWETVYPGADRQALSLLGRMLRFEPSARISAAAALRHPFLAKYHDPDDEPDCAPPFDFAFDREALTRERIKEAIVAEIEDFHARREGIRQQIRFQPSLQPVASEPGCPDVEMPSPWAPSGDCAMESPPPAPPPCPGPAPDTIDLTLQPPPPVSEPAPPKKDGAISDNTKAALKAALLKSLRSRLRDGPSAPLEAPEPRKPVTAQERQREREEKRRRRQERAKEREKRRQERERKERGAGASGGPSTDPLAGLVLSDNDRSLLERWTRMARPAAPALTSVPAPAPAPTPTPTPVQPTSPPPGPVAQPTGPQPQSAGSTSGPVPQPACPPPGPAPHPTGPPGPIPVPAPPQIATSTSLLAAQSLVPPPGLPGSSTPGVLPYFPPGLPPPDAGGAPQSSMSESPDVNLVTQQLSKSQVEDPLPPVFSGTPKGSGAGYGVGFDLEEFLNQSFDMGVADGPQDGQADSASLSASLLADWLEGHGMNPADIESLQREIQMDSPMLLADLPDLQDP
# [17] = stronger effect = lower value, cell number ratio, induced over uninduced
# [18] = measured here: relative caspase fold change +Dox/-Dox
# [19] = measured here: total cells with miR-34 induction, stronger effect = lower value
# [20] = measured here: total cells without miR-34 induction
# [21] = MELAS cybrid survival, CellTiter-Glo 48 h, stronger effect = higher value
# [22] = Rieske KO mouse fibroblast survival, CellTiter-Glo 72 h
structure (smiles),measurement,setting,value
NS(=O)(=O)c1cc(C(=O)O)cc(N2CCCC2)c1Oc1ccccc1,survival,[1],11.5 (inactive)
same,parasite load remaining,[2],67.6% (inactive)
same,viability,[2],80.6%
same,nuclear beta-catenin stimulation,[3]; at 10 µM,0.5% (inactive)
same,nuclear beta-catenin stimulation,"[3]; stimulation, at 2 µM",-0.6%
same,insulin secretion stimulation,[4],-1% (inactive)
same,viability decrease,[5],-7.05% (inactive)
same,tube area decrease,[6],-7% (inactive)
same,GLP1 secretion stimulation,[7],1.1% (inactive)
same,inhibition of viability,[8],6.7% (inactive)
same,viability decrease (inhibition),[9],-4.4% (inactive)
same,viability decrease (inhibition),[10],-15.4% (inactive)
same,fold change,[11]; [17],0.92 (inactive)
same,fold change,[11]; [18],0.688
same,cell count,[11]; [19],8630
same,cell count,[11]; [20],9380
same,z-score,[12]; [21],-0.17 (inactive)
same,z-score,[12]; [22],-0.69
CCC(C)(CN(C)C)OC(=O)c1ccccc1 (stereo not drawn),survival,[1],26.8 (inactive)
same,parasite load remaining,[2],38.1% (inactive) and 188% (inactive)
same,viability,[2],56.2% and 90.3%
same,nuclear beta-catenin stimulation,[3]; at 10 µM,-2.1% (inactive)
same,nuclear beta-catenin stimulation,"[3]; stimulation, at 2 µM",-1.6%
same,insulin secretion stimulation,[4],3% (inactive)
same,viability decrease,[5],-25.9% (inactive)
same,tube area decrease,[6],-3.6% (inactive)
same,GLP1 secretion stimulation,[7],-1.9% (inactive)
same,inhibition of viability,[8],-6.83% (inactive)
same,viability decrease (inhibition),[9],7.2% (inactive)
same,viability decrease (inhibition),[10],-17.6% (inactive)
same,fold change,[11]; [17],0.964 (inactive)
same,fold change,[11]; [18],0.9
same,cell count,[11]; [19],8680
same,cell count,[11]; [20],9000
same,z-score,[12]; [21],0.476 (inactive)
same,z-score,[12]; [22],-0.277
CN(C)CCn1nnnc1SCC1=C(C(=O)O)N2C(=O)[C@@H](NC(=O)Cc3csc(N)n3)[C@H]2SC1,survival,[1],7.25 (inactive)
same,parasite load remaining,[2],47.4% (inactive) and 69.6% (inactive)
same,viability,[2],114% and 74.2%
same,nuclear beta-catenin stimulation,[3]; at 10 µM,-1.2% (inactive)
same,nuclear beta-catenin stimulation,"[3]; stimulation, at 2 µM",1.1%
same,insulin secretion stimulation,[4],2.8% (inactive)
same,viability decrease,[5],4.6% (inactive)
same,tube area decrease,[6],-30.8% (inactive)
same,GLP1 secretion stimulation,[7],-3% (inactive)
same,inhibition of viability,[8],-8.3% (inactive)
same,viability decrease (inhibition),[9],4.5% (inactive)
same,viability decrease (inhibition),[10],-6.8% (inactive)
same,fold change,[11]; [17],0.874 (inactive)
same,fold change,[11]; [18],1.13
same,cell count,[11]; [19],8320
same,cell count,[11]; [20],9520
same,z-score,[12]; [21],-0.0188 (inactive)
same,z-score,[12]; [22],-0.0723
CN(C)CCN1C(=O)c2ccccc2N(C)c2ccccc21,parasite load remaining,[2],18.6% (inactive)
same,viability,[2],64.5%
same,nuclear beta-catenin stimulation,[3]; at 10 µM,0.8% (inactive)
same,nuclear beta-catenin stimulation,"[3]; stimulation, at 2 µM",-0.9%
same,insulin secretion stimulation,[4],14.4% (inactive)
same,viability decrease,[5],8.2% (inactive)
same,tube area decrease,[6],11.6% (inactive)
same,GLP1 secretion stimulation,[7],4% (inactive)
same,inhibition of viability,[8],0.3% (inactive)
same,viability decrease (inhibition),[9],35.8% (inactive)
same,viability decrease (inhibition),[10],-35.8% (inactive)
same,fold change,[11]; [17],0.889 (inactive)
same,fold change,[11]; [18],1.32
same,cell count,[11]; [19],10000
same,cell count,[11]; [20],11300
same,z-score,[12]; [21],0.44 (inactive) and -0.381 (inactive)
same,z-score,[12]; [22],0.025 and -0.152
same,z-score,[13],0.475 (inactive)
C1CCN2C[C@@H]3C[C@@H](CN4CCCC[C@@H]34)[C@H]2C1,fluorescence slope change,[14],10.6% (inactive)
same,parasite load remaining,[2],47.2% (inactive)
same,viability,[2],113%
same,nuclear beta-catenin stimulation,[3]; at 10 µM,-0.4% (inactive)
same,nuclear beta-catenin stimulation,"[3]; stimulation, at 2 µM",-0.5%
same,insulin secretion stimulation,[4],15.2% (inactive)
same,viability decrease,[5],5.9% (inactive)
same,tube area decrease,[6],-8.8% (inactive)
same,GLP1 secretion stimulation,[7],1.2% (inactive)
same,inhibition of viability,[8],22.6% (inactive)
same,viability decrease (inhibition),[9],3.2% (inactive)
same,viability decrease (inhibition),[10],4.2% (inactive)
same,fold change,[11]; [17],0.853 (inactive)
same,fold change,[11]; [18],1.2
same,cell count,[11]; [19],8930
same,cell count,[11]; [20],10500
same,remaining NAD,[15],10 nM (inactive)
same,luciferase signal,[16],60 AU (inactive)
C[C@]12CC[C@H]3[C@@H](CCC4=CC(=O)CC[C@@]43C)[C@@H]1CC[C@@H]2C(=O)CO,survival,[1],2.75 (inactive)
same,parasite load remaining,[2],95.4% (inactive)
same,viability,[2],96.9%
same,nuclear beta-catenin stimulation,[3]; at 10 µM,3.8% (inactive)
same,nuclear beta-catenin stimulation,"[3]; stimulation, at 2 µM",5.6%
same,insulin secretion stimulation,[4],0.8% (inactive)
same,viability decrease,[5],-35.8% (inactive)
same,tube area decrease,[6],34.3% (inactive)
same,GLP1 secretion stimulation,[7],2.7% (inactive)
same,inhibition of viability,[8],27.8% (inactive)
same,viability decrease (inhibition),[9],23.6% (inactive)
same,viability decrease (inhibition),[10],8.8% (inactive)
same,fold change,[11]; [17],0.793 (inactive)
same,fold change,[11]; [18],1.3
same,cell count,[11]; [19],7560
same,cell count,[11]; [20],9530
same,z-score,[12]; [21],-0.237 (inactive)
same,z-score,[12]; [22],0.173
CCCNC(C)C(=O)Nc1c(C)csc1C(=O)OC (stereo not drawn),survival,[1],18.4 (inactive)
same,parasite load remaining,[2],137% (inactive)
same,viability,[2],71.1%
same,nuclear beta-catenin stimulation,[3]; at 10 µM,-0.2% (inactive)
same,nuclear beta-catenin stimulation,"[3]; stimulation, at 2 µM",2%
same,insulin secretion stimulation,[4],4.8% (inactive)
same,viability decrease,[5],1.9% (inactive)
same,tube area decrease,[6],5.2% (inactive)
same,GLP1 secretion stimulation,[7],-3.4% (inactive)
same,inhibition of viability,[8],8.5% (inactive)
same,viability decrease (inhibition),[9],2.2% (inactive)
same,viability decrease (inhibition),[10],2.2% (inactive)
same,fold change,[11]; [17],0.925 (inactive) and 0.913 (inactive)
same,fold change,[11]; [18],0.61 and 0.602
same,cell count,[11]; [19],8960 and 8560
same,cell count,[11]; [20],9680 and 9380
same,z-score,[12]; [21],-0.278 (inactive) and -0.744 (inactive)
same,z-score,[12]; [22],-0.148 and -0.857
CN(CCCCCCCCCCN(C)C(=O)Oc1cccc([N+](C)(C)C)c1)C(=O)Oc1cccc([N+](C)(C)C)c1,parasite load remaining,[2],77.5% (inactive)
same,viability,[2],106%
same,nuclear beta-catenin stimulation,[3]; at 10 µM,-0.9% (inactive)
same,nuclear beta-catenin stimulation,"[3]; stimulation, at 2 µM",-0.7%
same,insulin secretion stimulation,[4],2.2% (inactive)
same,viability decrease,[5],30.1% (inactive)
same,tube area decrease,[6],-9.4% (inactive)
same,GLP1 secretion stimulation,[7],-4.4% (inactive)
same,inhibition of viability,[8],57.4% (active)
same,viability decrease (inhibition),[9],39.3% (inactive)
same,viability decrease (inhibition),[10],10.2% (inactive)
same,fold change,[11]; [17],0.802 (inactive)
same,fold change,[11]; [18],1.05
same,cell count,[11]; [19],8660
same,cell count,[11]; [20],10800
same,z-score,[12]; [21],-1.21 (inactive)
same,z-score,[12]; [22],-0.227
O=C1CC[C@@H](C(=O)O)N1,nuclear beta-catenin stimulation,[3]; at 10 µM,2.4% (inactive)
same,nuclear beta-catenin stimulation,"[3]; stimulation, at 2 µM",0.7%
same,insulin secretion stimulation,[4],-1.4% (inactive)
same,viability decrease,[5],-1.95% (inactive)
same,tube area decrease,[6],9.1% (inactive)
same,GLP1 secretion stimulation,[7],-0.7% (inactive)
same,inhibition of viability,[8],11.4% (inactive)
same,viability decrease (inhibition),[9],17.1% (inactive)
same,viability decrease (inhibition),[10],6.75% (inactive)
same,fold change,[11]; [17],0.878 (inactive)
same,fold change,[11]; [18],0.936
same,cell count,[11]; [19],8600
same,cell count,[11]; [20],9800
same,remaining NAD,[15],10 nM (inactive)
COc1ccccc1Oc1c(NS(=O)(=O)c2ccc(C(C)(C)C)cc2)nc(-c2ncccn2)nc1OCCO,parasite load remaining,[2],23% (inactive)
same,viability,[2],71%
same,nuclear beta-catenin stimulation,[3]; at 10 µM,-2.1% (inactive)
same,nuclear beta-catenin stimulation,"[3]; stimulation, at 2 µM",0.8%
same,insulin secretion stimulation,[4],7% (inactive)
same,viability decrease,[5],-5.8% (inactive)
same,tube area decrease,[6],4.9% (inactive)
same,GLP1 secretion stimulation,[7],0.2% (inactive)
same,inhibition of viability,[8],12.9% (inactive)
same,viability decrease (inhibition),[9],81.4% (active)
same,viability decrease (inhibition),[10],16.8% (inactive)
same,fold change,[11]; [17],0.921 (inactive) and 0.93 (inactive) and 0.843 (inactive)
same,fold change,[11]; [18],1.38 and 0.578 and 1.32
same,cell count,[11]; [19],8280 and 8370 and 9010
same,cell count,[11]; [20],8980 and 9000 and 10700
same,z-score,[13],0.365 (inactive)

# From PubChem BioAssay
